# Results taken from the supplement of paper PMC6555819.
# Tested on: VDR:RXRa (NR concentration 270 nM, RXRa partner concentration 90 nM)
# Assay: PBM binding z-score (relative to random genomic background probes); higher = stronger binding; sequences stand for … in GC…GCGATTGACAGCGTAGAATGAAGG
# Procedure: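 Protein-binding microarray (Agilent 4x180K custom design, double-stranded 60-nt probes: 5' GC cap, 34-nt variable region, 24-nt constant primer region; full probe sequence given). Purified or IVT nuclear receptor:RXRα heterodimers (3:1 NR:RXRα, mostly 270:90 nM) or homodimers were incubated for 1 h in PBS with 2% milk and no ligand, then detected with Alexa488 antibodies. Fluorescence from o1-orientation probes (~5 replicates averaged) was converted to z-scores against 500 random hg19 background probes. Variable regions are seed direct-repeat (DR0–DR5) sites, all their single-nucleotide variants and half-site ablations.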
row,Sequence,PBM binding z-score
1,TAGCCTAGATCAGATCGGGCCAGTATACGCTATA,-0.89
2,CCTATTTGGTCAAGGTCACACACGCTATAGGTAC,4.18
3,ACAGACAGGGGAGTGAAGGTAACTCAGCTGGACG,-0.347
4,TCTATTAGTTGACGGGCAACCGACGAGTCCGTTT,0.671
5,TCTCGGAGGACACGAAAGGTCAGAGCTCGACATC,3.28
6,GCTATTAGTTGAAAGGGCAAGCGAATGATTCTCG,0.461
7,TTACCAAGGTGAAGGTCGTTGAGCCCTCTGTAGA,1
8,CCAGACACGTGAAAGGTAACTCAGTCTGGTACGC,-0.114
9,ACTAGCAGGCCAAGTTTGGTTCACTCAAACAAAG,0.34
10,CCTACTGGGCCAAGGTCCTTGATCAGTCAAAGCA,-0.657
11,CCTCGGAGGACAACAGGAGGTCAGAACTGCCAGA,1.67
12,ACATACAGGTGATGAAGGTAACTCAGGCTATCAT,0.555
13,CCCACTGGGCCACGAAAGGTCATTGATTCAGTGA,4.18
14,CCTCGGAGGACAGATGGTCAGAGCTGTCCGCTTT,-0.581
15,CAAACTAGGTCACGAACGGTCAAAGTCGAATGAC,4.04
16,CAAACTAGGTCAATGTCAAAGTCGGTTTGTGCCA,1.58
17,AATACAGGGTCACTAGGCCAGGGTAGGTACGAAT,4
18,CCTGCTAGGTCATCGTCAGCTAATCTACAGTATG,1.87
19,CCTTACGAGTCACTGACAGGTTATAGCATTTGGA,1.06
20,TCTTGTAGATCAAAGGTTAAGATAGCCGAAGCCT,1.49

row,Sequence,PBM binding z-score
1,TTACCGAGGTGAAGGTCGTTGATCCCTCTGTAGA,1.5
2,AGTCAATGTTCAGGACGAGGTAACGTAAAGCACG,0.00608
3,CCGACTGGTGCAGAAAGGTTACCATACCATCCGG,0.685
4,GCATGTAGGTAATACAAGGTGAAAGTCCGATTGT,0.342
5,CCAGACAGGAGAGAAGGTAACTCAGCCTCGATTA,-0.312
6,GATACAGGGTCAAGGCCCGAGTACGCGTATTGAT,4.28
7,CAGCCTAGGTCAGGGCCAGTTTAGGAGGAACGTT,0.723
8,CCTACTGGGCCAAAGGTCATTGTTTCCAATGCTC,4.11
9,CCTAGTTGGTCAGGATGTCACACACCGGATATGA,0.176
10,TCGAGTAGGTTACCAATGGGGCATTCTGCTTTCT,-0.0796
11,ACTTACGGGACAACGAGGTTATAGCACGCGTATA,2.29
12,ATCTCTAGGTAATGATAGTTCAGTGAATGCAAAT,0.849
13,TCTGCTAGGTCAGTTGGTCACCTAACGAGCTGCC,0.235
14,CCTCGGAGGACAGACGGTCAGAGCTGTCCGCTTT,-0.53
15,CCTAGCAGGCCAGGGTCACTCAAGCATTTCGCTT,2.48
16,CCTACTGGGCCATTCAGAGGTCATAGATCATATG,3.64
17,AGAACGAGGGCATGCTGAGTTGATAGCAGAGTAG,1.5
18,ACTAGCAGGCCAAGGGTCACTCAGGATTAGTCCG,3.03
19,TCGGGTAGGTTACCAATGGGGCATTCAGCTTTCT,0.639
20,ATCTCTAGCTAACAAGTTCAGTGAAAGAGAGGAC,1.64
